# Data as given in PubChem BioAssay (NCATS).
# Results filed as inconclusive are left out. A number with no mark means an inactive call. Active and inactive are the calls of the source. Calls follow the shape of the dose curve; as a rule, active = well fitted cell-killing curve with a large enough effect; inconclusive = small, poorly fitted or top-dose-only effect, or effect the other way; inactive = no such curve, though single readings can be large or run the other way.
# How the values were obtained:
# [1] = Quantitative High-Throughput drug screen in 47 multiple myeloma cell lines against the NCATS MIPE library collection: MM1S_ATCC cell viability assay (AID 1918980); also: nearly all actives have a fitted effect of over 45% in size
# Summary of the method: (§1)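 Viability after 48 h drug exposure was measured as ATP-dependent luminescence. Cells, 500 per well, sat at 37 °C under 5% CO2; DMSO wells set 100%, media-only wells 0%.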
# [2] = Quantitative High-Throughput drug screen in 47 multiple myeloma cell lines against the NCATS MIPE library collection: MM1R_ATCC cell viability assay (AID 1918981); also: nearly all actives have a fitted effect of over 35% in size
# Summary of the method: as §1
# [3] = Quantitative High-Throughput drug screen in 47 multiple myeloma cell lines against the NCATS MIPE library collection: KMS28PE_JCRB cell viability assay (AID 1918983); also: nearly all actives have a fitted effect of over 35% in size
# Summary of the method: as §1
# [4] = Quantitative High-Throughput drug screen in 47 multiple myeloma cell lines against the NCATS MIPE library collection: L363_DSMZ cell viability assay (AID 1918984); also: nearly all actives have a fitted effect of over 40% in size
# Summary of the method: as §1
# [5] = Quantitative High-Throughput drug screen in 47 multiple myeloma cell lines against the NCATS MIPE library collection: OCIMY7_PLB cell viability assay (AID 1918987); conditions: OCI-MY7 myeloma viability, CellTiter-Glo ATP, 48 h; viability (% of DMSO): at 45.8 µM (top of the series); also: nearly all actives have a fitted effect of over 65% in size
# Summary of the method: as §1
# [6] = Quantitative High-Throughput drug screen in 47 multiple myeloma cell lines against the NCATS MIPE library collection: OCIMY5_PLB cell viability assay (AID 1918988); also: nearly all actives have a fitted effect of over 65% in size
# Summary of the method: as §1
# [7] = Quantitative High-Throughput drug screen in 47 multiple myeloma cell lines against the NCATS MIPE library collection: OPM1_PLB cell viability assay (AID 1918989); also: nearly all actives have a fitted effect of over 40% in size
# Summary of the method: as §1
# [8] = Quantitative High-Throughput drug screen in 47 multiple myeloma cell lines against the NCATS MIPE library collection: U266_ATCC cell viability assay (AID 1919864); also: nearly all actives have a fitted effect of over 35% in size
# Summary of the method: as §1
# [9] = Quantitative High-Throughput drug screen in 47 multiple myeloma cell lines against the NCATS MIPE library collection: XG1_PLB cell viability assay (AID 1919866); also: nearly all actives have a fitted effect of over 35% in size
# Summary of the method: as §1
# [10] = Quantitative High-Throughput drug screen in 47 multiple myeloma cell lines against the NCATS MIPE library collection: UTMC2_PLB cell viability assay (AID 1919868); conditions: CellTiter-Glo ATP luminescence, 48 h; viability (% of DMSO control): at 45.8 µM (top of the series); also: nearly all actives have a fitted effect of over 55% in size
# Summary of the method: as §1
# [11] = Quantitative High-Throughput drug screen in 47 multiple myeloma cell lines against the NCATS MIPE library collection: PE2_PLB cell viability assay (AID 1919869); also: nearly all actives have a fitted effect of over 35% in size
# Summary of the method: as §1
# [12] = Quantitative High-Throughput drug screen in 47 multiple myeloma cell lines against the NCATS MIPE library collection: PCM6_Riken cell viability assay (AID 1919870); also: nearly all actives have a fitted effect of over 30% in size
# Summary of the method: as §1
# [13] = Quantitative High-Throughput drug screen in 47 multiple myeloma cell lines against the NCATS MIPE library collection: OPM2_DSMZ cell viability assay (AID 1919872); also: nearly all actives have a fitted effect of over 30% in size
# Summary of the method: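 Viability readout: CellTiter-Glo luminescence following 5 min room-temperature incubation with reagent. Prior exposure: 48 h, 37C, humidified 5% CO2, 500 cells per well.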
# [14] = Quantitative High-Throughput drug screen in 47 multiple myeloma cell lines against the NCATS MIPE library collection: KMS34_JCRB cell viability assay (AID 1918985); also: nearly all actives have a fitted effect of over 40% in size
# Summary of the method: as §1
# [15] = Quantitative High-Throughput drug screen in 47 multiple myeloma cell lines against the NCATS MIPE library collection: XG6_PLB cell viability assay (AID 1919865); also: nearly all actives have a fitted effect of over 40% in size
# Summary of the method: as §1
# [16] = Quantitative High-Throughput drug screen in 47 multiple myeloma cell lines against the NCATS MIPE library collection: VP6_DJ cell viability assay (AID 1919867); also: nearly all actives have a fitted effect of over 40% in size
# Summary of the method: as §1
# [17] = Quantitative High-Throughput drug screen in 47 multiple myeloma cell lines against the NCATS MIPE library collection: LP1_DSMZ cell viability assay (AID 1918982); also: nearly all actives have a fitted effect of over 35% in size
# Summary of the method: as §1
# [18] = Quantitative High-Throughput drug screen in 47 multiple myeloma cell lines against the NCATS MIPE library collection: RPMI8226_ATCC cell viability assay (AID 1919871); also: nearly all actives have a fitted effect of over 30% in size
# Summary of the method: as §1
# [19] = Quantitative High-Throughput drug screen in 47 multiple myeloma cell lines against the NCATS MIPE library collection: SKMM1_PLB cell viability assay (AID 1919863); conditions: SKMM1 myeloma viability, CellTiter-Glo ATP, 48 h; viability: active compounds read low; also: nearly all actives have a fitted effect of over 35% in size
# Summary of the method: as §1
# Potency is read from the fitted curve at half-maximal effect.
SMILES,Potency [1],Potency [2],Potency [3],Potency [4],Potency [5],Potency [6],Potency [7],Potency [8],Potency [9],Potency [10],Potency [11],Potency [12],Potency [13],Potency [14],Potency [15],Potency [16],Potency [17],Potency [18],Potency [19],viability [19]
Cc1cc(Nc2ncc3c(n2)N(C)C(=O)N(c2cc(NC(=O)c4cccc(C(F)(F)F)c4)ccc2C)C3)n(C)n1,0.935 µM (active),1.32 µM (active),1.32 µM (active),1.32 µM (active),0.526 µM (active),0.935 µM (active),0.235 µM (active),1.32 µM (active),2.35 µM (active),0.418 µM (active),0.743 µM (active),1.87 µM (active),0.743 µM (active),–,–,–,–,–,–,–
O=C(NC1CC1)c1cccc(-c2ccc3c(NC(=O)C4CC4)n[nH]c3c2)c1,0.332 µM (active),1.48 µM (active),10.5 µM (active),inactive,7.43 µM (active),0.332 µM (active),14.8 µM (active),–,1.05 µM (active),–,–,–,14.8 µM (active),20.9 µM (active),1.48 µM (active),9.35 µM (active),–,–,–,–
N#CC(=C(O)c1ccc(Cl)cc1Cl)c1nc2cc(Cl)ccc2c(=O)[nH]1,inactive,–,inactive,inactive,inactive,–,inactive,inactive,–,inactive,–,–,inactive,–,–,16.6 µM (active),inactive,inactive,–,–
CCN(CC)CCCCNc1ncc2c(n1)N(C)C(=O)N(c1c(Cl)c(OC)cc(OC)c1Cl)C2,4.69 µM (active),16.6 µM (active),10.5 µM (active),inactive,–,14.8 µM (active),0.833 µM (active),18.7 µM (active),13.2 µM (active),–,–,16.6 µM (active),–,–,23.5 µM (active),18.7 µM (active),–,14.8 µM (active),14.8 µM (active),–
O=c1[nH]c(=O)n([C@H]2C[C@@H](O)[C@@H](CO)O2)cc1F,11.8 µM (active),–,20.9 µM (active),–,0.59 µM (active),26.4 µM (active),0.0296 µM (active),23.5 µM (active),9.35 µM (active),–,14.8 µM (active),14.8 µM (active),–,–,–,18.7 µM (active),10.5 µM (active),–,–,–
Cn1cc(C=CC(=O)c2cccc(F)c2)cc1C=CC(=O)NO,14.8 µM (active),16.6 µM (active),–,11.8 µM (active),11.8 µM (active),14.8 µM (active),23.5 µM (active),14.8 µM (active),5.9 µM (active),–,20.9 µM (active),18.7 µM (active),23.5 µM (active),–,2.35 µM (active),–,–,inactive,–,–
CS(=O)(=O)N1CCc2c(-c3cnc(N)nc3)nc(N3CCOCC3)nc21,0.235 µM (active),0.209 µM (active),0.118 µM (active),–,–,0.332 µM (active),0.332 µM (active),0.296 µM (active),0.372 µM (active),0.001 µM (active),0.296 µM (active),5.26 µM (active),–,0.833 µM (active),–,0.418 µM (active),–,–,–,–
CCOC(=O)C1=C(C)NC(=S)NC1c1cccc(O)c1 (centres undefined),0.0418 µM (active),0.0296 µM (active),0.0833 µM (active),–,0.105 µM (active),0.0235 µM (active),0.0296 µM (active),inactive,0.0662 µM (active),–,0.0148 µM (active),0.0372 µM (active),0.105 µM (active),0.0833 µM (active),0.0296 µM (active),0.0296 µM (active),–,–,0.0526 µM (active),–
CC(C=CC=C(C)C=CC1=C(C)CCCC1(C)C)=CC=CC=C(C)C=CC=C(C)C=CC1=C(C)CCCC1(C)C,–,16.6 µM (active),–,16.6 µM (active),2.09 µM (active),9.35 µM (active),inactive,16.6 µM (active),16.6 µM (active),–,–,23.5 µM (active),inactive,–,–,23.5 µM (active),inactive,–,–,107%
O=C(Nc1nnc(-c2ccco2)o1)c1cc(-c2ccccc2)nc2ccccc12,–,–,–,–,–,18.7 µM (active),20.9 µM (active),–,13.2 µM (active),–,18.7 µM (active),18.7 µM (active),inactive,–,4.18 µM (active),14.8 µM (active),–,13.2 µM (active),–,–
CCCCCCCCCCCCCCCC(=O)OC[C@@H](NC(=O)C(Cl)Cl)[C@H](O)c1ccc([N+](=O)[O-])cc1,–,–,inactive,inactive,–,inactive,inactive,inactive,–,–,inactive,inactive,inactive,inactive,inactive,inactive,inactive,–,–,–
O=C(O)C[C@H](O)C[C@H](O)C=Cc1c(C2CC2)nc2ccccc2c1-c1ccc(F)cc1,–,5.9 µM (active),14.8 µM (active),5.26 µM (active),2.35 µM (active),20.9 µM (active),2.64 µM (active),–,3.32 µM (active),9.35 µM (active),4.69 µM (active),–,–,–,18.7 µM (active),16.6 µM (active),–,16.6 µM (active),–,–
COc1ccc(Nc2nccc(NCCO)n2)cc1,–,–,–,inactive,–,–,inactive,–,inactive,inactive,–,–,–,–,inactive,1.66 µM (active),–,–,–,–
CC(C)(C)c1nc2c3cc[nH]c(=O)c3c3cc(F)ccc3c2[nH]1,–,2.64 µM (active),6.62 µM (active),–,0.332 µM (active),1.87 µM (active),0.743 µM (active),1.87 µM (active),0.743 µM (active),0.187 µM (active),0.833 µM (active),0.743 µM (active),–,1.66 µM (active),1.32 µM (active),–,–,2.96 µM (active),0.935 µM (active),–
Cc1cnn(C)c1C(=O)Nc1cc(Nc2ccc3c(C=Cc4ccccn4)n[nH]c3c2)ccc1F,–,26.4 µM (active),29.6 µM (active),4.69 µM (active),–,–,4.69 µM (active),20.9 µM (active),4.69 µM (active),–,2.64 µM (active),4.69 µM (active),–,–,5.9 µM (active),10.5 µM (active),20.9 µM (active),26.4 µM (active),20.9 µM (active),–
C[C@@]12C[C@@]3(O)O[C@@H](O1)[C@]1(COC(=O)c4ccccc4)[C@@H]3C[C@@]12O[C@@H]1O[C@H](CO)[C@@H](O)[C@H](O)[C@@H]1O,–,–,inactive,inactive,–,inactive,inactive,inactive,inactive,–,inactive,inactive,inactive,–,–,2.64 µM (active),inactive,inactive,–,–
C[C@@H](NCc1cc2ccccc2[nH]1)c1cccc2ccccc12,–,inactive,inactive,–,–,inactive,inactive,inactive,–,–,–,inactive,inactive,–,inactive,–,–,inactive,–,132%
CCCCCN=C(N)NN=Cc1c[nH]c2ccc(OC)cc12,–,–,10.5 µM (active),2.09 µM (active),2.96 µM (active),3.72 µM (active),11.8 µM (active),–,2.35 µM (active),–,4.18 µM (active),–,10.5 µM (active),–,–,–,–,14.8 µM (active),0.296 µM (active),–
C[C@@H]1C(=O)O[C@H]2CC34[C@H]5C[C@@H](C(C)(C)C)C36[C@H](OC(=O)[C@@H]6O)O[C@@]4(C(=O)O5)[C@]21O (some centres undefined),–,inactive,inactive,–,–,–,–,inactive,inactive,inactive,inactive,–,inactive,inactive,inactive,–,–,inactive,–,–
C[C@@H](Cc1cc2c(c(C(N)=O)c1)N(CCCO)CC2)NCCOc1ccccc1OCC(F)(F)F,–,inactive,inactive,–,–,–,inactive,–,–,–,inactive,inactive,inactive,inactive,–,–,–,inactive,–,–
CN(N=O)C(=O)N[C@H]1C(O)OC(CO)[C@@H](O)[C@H]1O (some centres undefined),–,–,–,inactive,inactive,–,inactive,–,inactive,–,inactive,inactive,–,–,inactive,–,inactive,inactive,–,–
O=c1[nH]c(=O)n([C@H]2C[C@@H](O)[C@@H](CO)O2)cc1C=CBr,–,–,inactive,inactive,–,–,0.105 µM (active),inactive,inactive,–,inactive,inactive,inactive,inactive,inactive,inactive,inactive,inactive,–,–
c1cc(CN2CCCNCCNCCCNCC2)ccc1CN1CCCNCCNCCCNCC1,–,–,inactive,inactive,–,–,inactive,–,inactive,–,inactive,–,inactive,inactive,–,inactive,–,inactive,–,136%
CCCCOc1ccc(C(=O)Nc2ccc(F)cc2F)cc1,–,–,–,inactive,0.105 µM (active),inactive,inactive,–,inactive,–,inactive,inactive,–,–,inactive,7.43 µM (active),inactive,inactive,–,–
CC(=O)NC(CS)C(=O)O (centres undefined),–,–,–,–,–,–,inactive,–,inactive,–,inactive,inactive,–,–,inactive,inactive,inactive,inactive,–,–
O=C(CN1C(=O)C2(CCCC2)NC[C@H]1c1cc(F)cc(F)c1)Nc1ccc2c(c1)C[C@@]1(C2)C(=O)Nc2ncccc21,–,inactive,–,inactive,–,inactive,inactive,–,inactive,inactive,–,inactive,inactive,inactive,inactive,–,–,inactive,–,120%
C=C(C)[C@@H]1CC[C@]2(C)CC[C@]3(C)[C@H](CC[C@@H]4[C@@]5(C)CC[C@H](O)C(C)(C)[C@H]5CC[C@]43C)[C@@H]12,–,inactive,inactive,–,–,inactive,inactive,–,inactive,–,inactive,inactive,–,–,inactive,–,–,–,–,–
